Measured values as given in PubChem BioAssay AID1508619 (National Center for Advancing Translational Sciences (NCATS), 2020).
Records with an inconclusive call do not appear. Where a call stands in place of a potency, no number is given. The source made the active and inactive calls. Calls follow the shape of the dose curve; as a rule, active = well fitted inhibition curve with a large enough effect; inconclusive = small, poorly fitted or top-dose-only effect; inactive = no such curve, though single readings can be large or run the other way.
Potency is read from the fitted curve at half-maximal effect.

Test: Counterscreen qHTS for Identification of Calcium Integrin Binding Protein 1 (CIB1) Competitor
Details: series mostly up to 114 µM
How it was run: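 Compounds (final up to 114 uM) preincubated 15 min at room temperature with 1 uM CIB1-GST in calcium-containing HEPES pH 7.4 buffer; 100 nM scrambled FITC peptide added, and fluorescence polarization (480/540) measured after another 15 min.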
In the case of O=C(NC(c1ccco1)c1cc(Cl)c2cccnc2c1O)c1cccs1 (stereo not drawn), the Potency was “inactive”.
For CCCC(=O)c1cc(O)c(O)cc1O, the Potency was 31.6 µM (active).
In the case of CN(C(=O)c1cccs1)c1cccnc1, the Potency was 44.7 µM (active).
For O=C1c2c(O)ccc(O)c2C(=O)c2c(NCCNCCO)ccc(NCCNCCO)c21, the Potency was 20 µM (active).
For Nc1ccc(CNc2ccc([S+](=O)([O-])Nc3nccs3)cc2)c(O)c1, the Potency was 50.1 µM (active).
With O=c1c2ccccc2nc2sc(NS(=O)(=O)c3ccc4c(c3)CCC4)nn12 the Potency was “inactive”.
In the case of NC[C@@H](O)c1ccc(O)c(O)c1, the Potency was “inactive”.
With CCc1oc2ccccc2c1C(=O)c1cc(Br)c(O)c(Br)c1 the Potency was “inactive”.
For N#Cc1cnc(NS(=O)(=O)c2ccc(NC(=O)Cc3ccc(F)c(Cl)c3)cc2)s1, the Potency was “inactive”.
With CC1(C)N=C(Nc2nc3ccccc3o2)NC2=C1C(=O)CCC2 the Potency was “inactive”.
In the case of O=C(O)c1ccc(O)c2ncc(N3CCC(N4CCOCC4)C3)cc12 (stereo not drawn), the Potency was “inactive”.
In the case of CC(C)(C)OC(=O)CC(=O)NNC(=O)c1nc2ccccc2[nH]1, the Potency was “inactive”.
For Oc1cccc2c(-c3nn[nH]n3)ccnc12, the Potency was “inactive”.
With Cc1ccc(C(=O)NC(c2ccco2)c2cc(Cl)c3cccnc3c2O)cc1 (stereo not drawn) the Potency was “inactive”.
With O=C(O)c1ccc(-c2ccc3ncnc(NCc4nccs4)c3c2)o1 the Potency was “inactive”.
For COc1ccc2nc(S(=O)Cc3ncc(C)c(OC)c3C)[nH]c2c1 (stereo not drawn), the Potency was “inactive”.
For CC1(C)OB(c2ccc(O)c3ncc(N4CCNCC4)cc23)OC1(C)C, the Potency was 20 µM (active).
For O=C(O)c1ccc(O)c2ncc(-c3n[nH]nc3-c3ccccc3)cc12, the Potency was “inactive”.
In the case of Oc1c(Cl)cc(Cl)c(Cl)c1Cc1c(O)c(Cl)cc(Cl)c1Cl, the Potency was “inactive”.
With Cc1ccc(C(=O)Nc2ccc(S(=O)(=O)O)c3cc(S(=O)(=O)O)cc(S(=O)(=O)O)c23)cc1NC(=O)c1cccc(NC(=O)Nc2cccc(C(=O)Nc3cc(C(=O)Nc4ccc(S(=O)(=O)O)c5cc(S(=O)(=O)O)cc(S(=O)(=O)O)c45)ccc3C)c2)c1 the Potency was “inactive”.
For Oc1cccc2cc(C3CC3)cnc12, the Potency was “inactive”.
For CC(=O)NC(c1cccs1)c1cc(Br)c2cccnc2c1O (stereo not drawn), the Potency was “inactive”.
In the case of Cc1cc(=O)oc2cc(SC3=NS(=O)(=O)c4ccccc43)ccc12, the Potency was “inactive”.
In the case of O=S(=O)(Nc1nccs1)c1ccc(Nc2nc(-c3ccccc3)cs2)cc1, the Potency was 50.1 µM (active).
For CCc1ccc(NC(=O)C(=O)NNC(=O)c2cccs2)cc1, the Potency was “inactive”.
In the case of C=CCNc1oc(-c2cccc3ccccc23)nc1C#N, the Potency was “inactive”.
In the case of Cc1cc(C(C#N)c2ccc(Cl)cc2)c(Cl)cc1NC(=O)c1cc(I)cc(I)c1O (stereo not drawn), the Potency was “inactive”.
For O=C(Nc1ccc(S(=O)(=O)N2CCOCC2)cc1)c1cc(Cl)ccc1NS(=O)(=O)c1ccc(Cl)s1, the Potency was “inactive”.
With CCOc1ccc2nc3cc(N)ccc3c(N)c2c1 the Potency was 31.6 µM (active).
With C[n+]1cc2c3c(ccc2c2ccc4cc5c(cc4c21)OCO5)OCO3 the Potency was “inactive”.
For Cc1ccccc1NC(=O)CN1C(=O)N/C(=C\c2cn(-c3cccc(C(=O)O)c3)cn2)C1=O, the Potency was “inactive”.
For NC(=O)c1ccc(O)c2ncccc12, the Potency was “inactive”.
For CCOc1ccc(CCNC(C)=O)cc1OCC, the Potency was “inactive”.
